{"source": "paper PMC4336329", "about": "(PLoS ONE, 2015)", "note": "About 14,000 (4.5%) of roughly 310,000 compounds showed an effect of 50% or more. Effects have a minus sign here. For the sample, strong results were picked, then their nearest neighbours and some compounds at random.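 Note: peak tail current of the secondary pulse compared with the same well before compound.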"}
{"biological_target": "human ether-à-go-go-related gene (hERG) potassium channel (human, UniProt Q12809)", "sequence (Q12809 whole entry, looked up)": "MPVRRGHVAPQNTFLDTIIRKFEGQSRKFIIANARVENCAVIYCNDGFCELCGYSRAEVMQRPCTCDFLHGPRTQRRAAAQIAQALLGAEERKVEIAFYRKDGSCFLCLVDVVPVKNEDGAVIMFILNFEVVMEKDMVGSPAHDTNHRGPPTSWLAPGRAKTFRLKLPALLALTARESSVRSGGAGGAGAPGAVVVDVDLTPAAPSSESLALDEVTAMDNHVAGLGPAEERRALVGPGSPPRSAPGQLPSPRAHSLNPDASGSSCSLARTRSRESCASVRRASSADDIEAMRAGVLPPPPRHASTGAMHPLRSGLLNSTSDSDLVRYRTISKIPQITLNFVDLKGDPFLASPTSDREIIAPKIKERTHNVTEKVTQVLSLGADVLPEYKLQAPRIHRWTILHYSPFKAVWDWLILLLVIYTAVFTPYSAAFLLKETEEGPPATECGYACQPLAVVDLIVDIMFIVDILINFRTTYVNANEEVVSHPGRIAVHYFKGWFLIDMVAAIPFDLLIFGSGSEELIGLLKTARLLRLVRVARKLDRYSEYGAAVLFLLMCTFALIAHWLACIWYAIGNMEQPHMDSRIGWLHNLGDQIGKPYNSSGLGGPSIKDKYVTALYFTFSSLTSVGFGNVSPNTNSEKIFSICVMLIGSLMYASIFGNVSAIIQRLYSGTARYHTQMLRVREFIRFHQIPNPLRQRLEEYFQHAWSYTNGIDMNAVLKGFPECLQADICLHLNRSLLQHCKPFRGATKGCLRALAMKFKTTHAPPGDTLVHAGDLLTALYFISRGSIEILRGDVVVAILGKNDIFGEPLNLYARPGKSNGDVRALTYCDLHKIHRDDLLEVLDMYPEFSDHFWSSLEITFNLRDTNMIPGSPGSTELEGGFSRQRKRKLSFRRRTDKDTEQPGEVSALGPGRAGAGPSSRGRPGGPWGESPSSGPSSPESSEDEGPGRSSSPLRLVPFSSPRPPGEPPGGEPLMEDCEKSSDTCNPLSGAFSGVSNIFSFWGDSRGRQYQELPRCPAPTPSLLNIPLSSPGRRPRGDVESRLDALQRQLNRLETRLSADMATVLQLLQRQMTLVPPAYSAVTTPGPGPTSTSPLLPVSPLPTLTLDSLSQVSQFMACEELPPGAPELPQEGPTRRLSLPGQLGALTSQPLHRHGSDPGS", "assay": "primary screen, population patch clamp on CHO cells stably expressing hERG; higher = less effect of the substance", "units": {"hERG current change (%, negative = inhibition) at 10uM": "%"}}
{"smiles": "CCn1c(CNc2cccc(Cl)c2)nnc1SCC(=O)OC1CCCCC1", "hERG current change (%, negative = inhibition) at 10uM": -25}
{"smiles": "COc1ccc(-c2nc3c4ccccc4ccn3c2CN2CCCCC2)cc1OC.Cl", "hERG current change (%, negative = inhibition) at 10uM": 0.736}
{"smiles": "O=C1CCC(C(=O)N2CCCC(C(=O)c3ccc4ccccc4c3)C2)=NN1", "note": "(stereo not shown)", "hERG current change (%, negative = inhibition) at 10uM": -8.31}
{"smiles": "COc1ccc(CCNCC(O)COc2ccc(Cl)cc2)cc1OC.Cl", "note": "(stereo not shown)", "hERG current change (%, negative = inhibition) at 10uM": -72.1}
{"smiles": "O=C(Nc1ccc(Cl)cn1)C1CCN(c2ncnc3c2nc2n3CCCCC2)CC1", "hERG current change (%, negative = inhibition) at 10uM": -38.8}
{"smiles": "COc1ccc(-n2ncc3c2CC(C)(C)CC3NC(=O)CCC2=NNC(=O)CC2)cc1", "note": "(stereo not shown)", "hERG current change (%, negative = inhibition) at 10uM": 15.8}
{"smiles": "Cc1cccc(N2CCN(CCc3ccccc3)CC2)c1C", "hERG current change (%, negative = inhibition) at 10uM": -75.1}
{"smiles": "COc1ccc(/C=C2\\Sc3ccc(C(=O)N4CCOCC4)cc3N(C)C2=O)cc1", "hERG current change (%, negative = inhibition) at 10uM": -15.3}
{"smiles": "COc1ccccc1N1CCN(Cc2nc(-c3ccc(F)cc3)oc2C)CC1", "hERG current change (%, negative = inhibition) at 10uM": -65.9}
{"smiles": "COc1ccc(C(=O)CN2C3=NCCCN3c3ccccc32)cc1OC", "hERG current change (%, negative = inhibition) at 10uM": -36.5}
{"smiles": "CCn1c(SCC(=O)Nc2ncc(C(F)(F)F)cc2Cl)nnc1-c1ccccc1", "hERG current change (%, negative = inhibition) at 10uM": -12.6}
{"smiles": "BrC(/C=C\\c1ccccc1)=N/Nc1nc(N2CCOCC2)nc(N2CCOCC2)n1", "hERG current change (%, negative = inhibition) at 10uM": -39}
{"smiles": "COc1ccc(NC(=O)C(=O)N/N=C/c2cccnc2)c(OC)c1", "hERG current change (%, negative = inhibition) at 10uM": 21.3}
{"smiles": "COc1ccc(-c2csc(N(CCCN3CCOCC3)C(=O)c3ccco3)n2)cc1.Cl", "hERG current change (%, negative = inhibition) at 10uM": -32.4}
{"smiles": "O=C(CN1CCN(S(=O)(=O)c2ccccc2)CC1)N1CCCCC1", "hERG current change (%, negative = inhibition) at 10uM": 10.8}
{"smiles": "CCCn1ncc(CN2CCN(CCc3ccccc3)C(CCO)C2)c1C", "note": "(stereo not shown)", "hERG current change (%, negative = inhibition) at 10uM": -46.9}
{"smiles": "COc1ccc2nc(/N=C/c3c(O)n(-c4cccc(Cl)c4)c(=O)[nH]c3=O)sc2c1", "hERG current change (%, negative = inhibition) at 10uM": 2.53}
{"smiles": "CCNS(=O)(=O)c1ccc(CCC(=O)NCCC2=CCCCC2)cc1", "hERG current change (%, negative = inhibition) at 10uM": -23.6}
{"smiles": "CC(C)c1ccc(S(=O)(=O)N2CCN(C(=O)CN3C(=O)NC(C)(c4ccccc4)C3=O)CC2)cc1", "note": "(stereo not shown)", "hERG current change (%, negative = inhibition) at 10uM": -31.6}
{"smiles": "O=C(C1CCC(Cn2c(=O)[nH]c3ccccc3c2=O)CC1)N1CCN(c2ccccc2)CC1", "note": "(stereo not shown)", "hERG current change (%, negative = inhibition) at 10uM": 6.47}
{"smiles": "Cl.Nc1c2c(nc3ccccc13)CCCC2.O", "hERG current change (%, negative = inhibition) at 10uM": -42.3}
{"smiles": "COc1cccc(CN2CCNC(=O)C2CC(=O)N(C)CCC2CCOCC2)c1", "note": "(stereo not shown)", "hERG current change (%, negative = inhibition) at 10uM": 8.75}
{"smiles": "COc1ccc(CN2CCSCC2)cc1O", "hERG current change (%, negative = inhibition) at 10uM": 14.4}
{"smiles": "CCOCCCn1c(SCC(=O)Nc2ccc(NC(C)=O)cc2)nc2ccccc2c1=O", "hERG current change (%, negative = inhibition) at 10uM": 7.29}
{"smiles": "NC(=O)C1(NC(=O)[C@@H]2CC3(CC(c4cccc(NC(=O)[C@@H]5CCC(=O)N5)c4)=NO3)CN2C(=O)c2ccccc2)CC1", "note": "(stereo partly shown)", "hERG current change (%, negative = inhibition) at 10uM": 1.96}
{"smiles": "Cc1ccc2[nH]c(=O)c(CN(C(=O)c3cccc([N+](=O)[O-])c3)C(C)C)cc2c1", "hERG current change (%, negative = inhibition) at 10uM": -50.5}
{"smiles": "S=C(NCCCN1CCOCC1)Nc1ccc(-c2nc3ccccc3[nH]2)cc1", "hERG current change (%, negative = inhibition) at 10uM": -11.7}
{"smiles": "CCCCN1C(=O)C(C)=C(C)C1OCCc1ccc(OC)c(OC)c1", "note": "(stereo not shown)", "hERG current change (%, negative = inhibition) at 10uM": 18.2}
{"smiles": "Cc1ccc(S(=O)(=O)N2CCN(C(=O)CCC(=O)NCc3cccc(C(F)(F)F)c3)CC2)cc1", "hERG current change (%, negative = inhibition) at 10uM": -54.2}
{"smiles": "COc1cccc(CN(C)C(=O)c2ccc(OCC(=O)Nc3cccc(C(F)(F)F)c3)c(OC)c2)c1", "hERG current change (%, negative = inhibition) at 10uM": -26.2}
{"smiles": "COC(=O)C1Cc2c([nH]c3ccccc23)C2(CCN(Cc3ccccc3)CC2)N1", "note": "(stereo not shown)", "hERG current change (%, negative = inhibition) at 10uM": -68.2}
{"smiles": "O=C(Nc1ccc(Nc2ccncc2)cc1)c1ccc([N+](=O)[O-])cc1", "hERG current change (%, negative = inhibition) at 10uM": -59.5}
{"smiles": "O=C(OCc1ccccc1F)c1ccc2c(c1)OCCO2", "hERG current change (%, negative = inhibition) at 10uM": 7.26}
{"smiles": "Cc1ccccc1NC(=O)CN(C)S(=O)(=O)c1cccs1", "hERG current change (%, negative = inhibition) at 10uM": 2.52}
{"smiles": "CCN(CC(=O)Nc1ccc2c(c1)OCCO2)C(=O)/C=C/c1cccc(Br)c1", "hERG current change (%, negative = inhibition) at 10uM": -28.7}
{"smiles": "CC(=O)N1CCN(c2ccc(NC(=O)c3ccc([N+](=O)[O-])cc3)cc2)CC1", "hERG current change (%, negative = inhibition) at 10uM": 1.37}
{"smiles": "O=C(O)C1C2C=CC(C3CC23)C1C(=O)O", "note": "(stereo not shown)", "hERG current change (%, negative = inhibition) at 10uM": 10.6}
{"smiles": "C/C(=N\\NC(=O)CNc1cccc2ccccc12)c1ccccc1", "hERG current change (%, negative = inhibition) at 10uM": 10.2}
{"smiles": "COc1ccc(OC)c(CN2CCSCC2)c1", "hERG current change (%, negative = inhibition) at 10uM": 9.69}
{"smiles": "CC(C)CCC(O)(CCC(C)C)C(=O)NNc1ccccc1", "hERG current change (%, negative = inhibition) at 10uM": -0.649}
{"smiles": "CC(C)c1ccc(/C=C(\\NC(=O)c2ccccc2)C(=O)NCCCN2CCOCC2)cc1", "hERG current change (%, negative = inhibition) at 10uM": -71.4}
{"smiles": "CN1CCN(CCNC(=O)Cn2c(=O)c3cccn3c3ccc(F)cc32)CC1", "hERG current change (%, negative = inhibition) at 10uM": 14.1}
{"smiles": "C/C(=N\\NC(=O)c1cc2ccccc2cc1O)c1ccccn1", "hERG current change (%, negative = inhibition) at 10uM": -3.94}
{"smiles": "Cc1ccc(C(=O)NC(=S)N2CCN(c3ccc([N+](=O)[O-])cc3)CC2)cc1", "hERG current change (%, negative = inhibition) at 10uM": -15.6}
{"smiles": "Cc1ccc(S(=O)(=O)NCC(=O)N/N=C/c2ccc(Cl)cc2)cc1", "hERG current change (%, negative = inhibition) at 10uM": -3.55}
{"smiles": "O=C(Oc1coc(CSc2ncccn2)cc1=O)c1ccccc1[N+](=O)[O-]", "hERG current change (%, negative = inhibition) at 10uM": 14.4}
{"smiles": "O=C1CN(C(=O)c2ccccc2[N+](=O)[O-])C(c2ccccc2)c2cc(Br)ccc2N1", "note": "(stereo not shown)", "hERG current change (%, negative = inhibition) at 10uM": -66.5}
{"smiles": "N#CC(c1ccc(Cl)cc1)c1ccc2c(C(F)(F)F)cc(C(F)(F)F)nc2n1", "note": "(stereo not shown)", "hERG current change (%, negative = inhibition) at 10uM": 6.7}
{"smiles": "COC(=O)c1ccccc1S(=O)(=O)N1CCC(C(=O)OCc2ccc([N+](=O)[O-])cc2)CC1", "hERG current change (%, negative = inhibition) at 10uM": -57.1}
{"smiles": "COc1cccc(-c2cc(=O)c3cc(NC(=O)c4ccc(N(C)C)cc4)ccc3[nH]2)c1", "hERG current change (%, negative = inhibition) at 10uM": 16.2}
{"smiles": "Nc1ncc([N+](=O)[O-])s1", "hERG current change (%, negative = inhibition) at 10uM": 19.6}
{"smiles": "CC(=O)Oc1ccc(/C=C(\\NC(=O)c2ccco2)C(=O)NCc2ccccc2)cc1", "hERG current change (%, negative = inhibition) at 10uM": -68.3}
{"smiles": "CCOc1ccc(S(=O)(=O)NCCC(=O)N(C)Cc2cccs2)cc1", "hERG current change (%, negative = inhibition) at 10uM": -20.9}
{"smiles": "C=CCn1c(CNC(=O)c2cccs2)n[nH]c1=S", "hERG current change (%, negative = inhibition) at 10uM": 15.5}
{"smiles": "Cc1ccccc1C(O)(Cc1ccccc1)C1CN2CCC1CC2.Cl", "note": "(stereo not shown)", "hERG current change (%, negative = inhibition) at 10uM": -55.2}
{"smiles": "Cc1cccc(S(=O)(=O)NNC(=O)c2cc(-c3ccc(F)cc3)nc3ccccc23)c1", "hERG current change (%, negative = inhibition) at 10uM": 28.5}
{"smiles": "CSCCC(=O)N1CCCC(CNC(=O)c2ccc(-c3ccccc3)cc2)C1", "note": "(stereo not shown)", "hERG current change (%, negative = inhibition) at 10uM": -73.2}
{"smiles": "Cc1cccc(CN2CCC(n3nccc3NC(=O)c3ccccc3C)CC2)n1", "hERG current change (%, negative = inhibition) at 10uM": -19.9}
